Hit rate of the full screen: of about 52,000 compounds, about 1,700 (3.3%) were called active. Many of the other results were omitted from the sample, so actives are more common in it than they were. Values without a mark were called inactive. No stated cut-off is given here; in the data, active means survival mostly below about 52% (no sharp cut-off); inactive means mostly above about 56%.
Each compound was assayed on Wild type (assay: S. aureus survival, RN4220 and DeltatarO strains – OD600, teichoic acid synthesis inhibitors, primary screen (AID 463173)). Settings: S. aureus RN4220 wild type/DeltatarO growth, OD600, 18 h, stronger effect = lower value, screened at 18.75 µg/mL (by protocol).

Structure (SMILES)	survival
CC(=O)Nc1ccc(OCC(O)CN2CCN(c3ccc(C)c(Cl)c3)CC2)cc1 (centres undefined)	98%
COc1ccc(C)cc1NC(=O)Cn1c(=O)cc(C)c2c(C)nn(C)c21	68%
Cc1cc(Cl)ccc1NC(=O)CN1C(=O)CSc2ccc(S(=O)(=O)N(C)C)cc21	68%
COc1ccc(OC)c(NC(=O)c2sc3nc4c(cc3c2N)CCCCCC4)c1	70%
Cc1ccc(C(CC(=O)NCC2(c3ccccc3)CCCC2)c2ccccc2)c(O)c1 (centres undefined)	36%
COc1ccc(OC)c(CNC(=O)CN(c2ccc(C)cc2)S(=O)(=O)N(C)C)c1	80%
CCCC(C(=O)Nc1cc(C)c(Cl)cc1OC)N1Cc2ccccc2C1=O (centres undefined)	71%
OCCNc1nc2ccccc2n1CCOc1ccccc1	115%
CCCC(C)C(=O)Nc1nnc(C(F)(F)F)s1 (centres undefined)	100%
O=C(c1nc(-c2ccc(Cl)cc2)n2c1CCCCC2)N1CCN(c2ccc(F)cc2)CC1	70%
Cc1c2cnn(CC(=O)O)c(=O)c2c(C)n1Cc1cccc(Cl)c1	80%
COc1ccc(-c2cc(C(F)(F)F)nc(SCC(=O)NCCc3ccc(OC)c(OC)c3)n2)cc1	70%
Cc1cc(-n2c(C)nc3ccccc3c2=O)ccc1NC(=O)c1ccc(C)c([N+](=O)[O-])c1	10% (active)
CN(C)c1ccc(-c2nc(-c3cccs3)c(-c3cccs3)[nH]2)cc1	65%
CCn1c(SCCOc2ccccc2F)nc2ccccc21	-1% (active)
CC(C)CSc1oc(-c2ccco2)nc1S(=O)(=O)c1ccc(Br)cc1	27% (active)
Cc1ccc2cccc(NC(=O)c3cccc4c(Br)cccc34)c2n1	134%
Cc1ccc(C(=O)NCC(c2ccco2)S(=O)(=O)c2cccs2)cc1C (centres undefined)	99%
Fc1ccc(C(NCCc2ccccc2)c2nnc(-c3ccccc3Cl)o2)cc1 (centres undefined)	94%
O=C(CCS(=O)(=O)c1cccs1)Nc1ccc(C(=O)Nc2ccccc2F)cc1	135%
COC(=O)c1c(NC(=O)c2cc3nc(-c4ccc(OC)cc4)cc(C(F)(F)F)n3n2)sc2c1CCCC2	73%
Cc1oc(-c2ccccc2)nc1CSc1nnc(C)n2c1cc1sccc12	83%
Cc1cccc(N2CCN(C(=O)Cc3c(C(=O)O)c(C)cn3C)CC2)c1C	70%

Structure (SMILES)	survival
CCc1ccc(-c2cc(C)no2)cc1S(=O)(=O)Nc1cc(OC)c(OC)c(OC)c1	83%
CC(=O)c1ccc(NC(=O)c2cc3c([nH]c2=O)CC(c2ccccc2)CC3=O)cc1 (centres undefined)	85%
CC1(C(=O)O)CCC(C(=O)N2CCCCC2)C1(C)C (centres undefined)	106%
CCCCn1c(SCC(=O)c2ccccc2)nc2c(sc3ccccc32)c1=O	-1% (active)
CC(Sc1nc(-c2ccccc2)c(C#N)c(=O)[nH]1)C(=O)Nc1ccc(F)cc1 (centres undefined)	91%
CCOC(=O)c1cnc(NCc2ccc(OC)cc2OC)c2ccccc12	117%
COc1ccc(-c2noc(CCC(=O)Nc3ccc(C(F)(F)F)cc3)n2)cc1	84%
Cc1ccc(CNC(=O)CCCN2C(=O)CCn3nc(-c4cn(C)c5ccccc45)cc32)cc1	76%
CCN(C(=O)c1cc2c(=O)oc3ccccc3c2s1)c1cccc(C(F)(F)F)c1	131%
CCOC(=O)c1c(S(=O)(=O)NCC(=O)Nc2cc(C)ccc2C)c(C)n(C)c1C	66%
Cc1ccc(C)c(Cn2c(C(C)NC(=O)c3ccc(F)cc3)nc3ccccc32)c1 (centres undefined)	83%
Cc1ccc(C)c(NC(=O)CCNS(=O)(=O)c2ccc3c(c2)CCCC(=O)N3)c1	-6% (active)
Cc1ccc(CNC(=O)CSc2n[nH]c(-c3ccc(F)cc3)n2)cc1	124%
COC(=O)c1cc(S(=O)(=O)N2CCN(c3ccc(C)cc3C)CC2)cn1C	65%
COC(=O)c1sccc1S(=O)(=O)N(CC(=O)NCc1ccc(C)cc1)c1ccc(C)c(C)c1	74%
Cc1ccc(NC(=O)COCc2cc(-c3cccs3)on2)cc1Cl	65%
CCc1ccc(NC(=O)Cn2cnc3sc(C)c(S(=O)(=O)N4CCN(c5ccccc5OC)CC4)c3c2=O)cc1	138%
Cc1cc(C)c2nc(NC(=O)c3ccc(S(=O)(=O)N4CCC(C)CC4)cc3)sc2c1	79%
CCOC(=O)c1nc(Nc2ccc(C(C)=O)cc2)c2ccccc2n1	81%
COc1ccc(OC)c(S(=O)(=O)NCCc2csc(-c3cccc(F)c3)n2)c1	135%
COc1ccc(Nc2nc(N)nc(CSc3nc4cc(OC)ccc4s3)n2)cc1	8% (active)
CC(C)c1ccc(C(=O)Nc2cccc3cccnc23)cc1	-3% (active)
COC(=O)c1cc2oc3ccccc3c2n1Cc1ccc(Cl)cc1	21%

Structure (SMILES)	survival
CC1CCCN(c2nc(-c3ccccc3O)nc3ccccc23)C1 (centres undefined)	-3% (active)
COc1ccccc1C(=O)Nc1c(C(=O)c2ccccc2)oc2ccccc12	-3% (active)
CCN(CC)C(C)C(=O)Nc1c(C)cccc1C (centres undefined)	109%
Cn1c(=O)c2c(nc(NCc3ccccc3)n2Cc2ccccc2)n(C)c1=O	79%
COc1cc(NC(=O)C2CCN(c3nc4ccccc4nc3C(F)(F)F)CC2)cc(OC)c1	78%
Cc1cc2nc3c(=O)n(C)c(=O)n(C)c3nc2cc1N=CN(C)C	77%
Cc1ccccc1Cn1c2ccccc2c2cnn(CC(=O)N3CCC(C)CC3)c(=O)c21	12% (active)
CCCCOc1ccccc1CC1C(=O)Nc2ccc(Br)cc21 (centres undefined)	3% (active)
CC1=C(c2ccc(C(C)C)cc2)S(=O)(=O)NC1=NCc1ccccc1Br	82%
Cc1ccc(NC(=O)c2nc(S(=O)(=O)Cc3cccc(C)c3)ncc2Cl)cc1	-1% (active)
COc1cccc(-c2csc(-c3c(N)c(C(=O)c4ccccc4)n4ccccc34)n2)c1	72%
O=C(NCCc1csc2nc(-c3ccccc3F)nn12)C(=O)Nc1cc(F)ccc1F	63%
CCOC(=O)C(CC)Sc1ncnc2sc3c(c12)CCCC3 (centres undefined)	-3% (active)
Cc1ccccc1-c1ncnn1-c1sc2c(c1C#N)CCCCC2	65%
CCCN(CCC)CCNC(=O)Cn1cc2c(n1)-c1c(oc(C(=O)N3CCCC3)c1C)CC2	106%
Cc1ccc(NC(=O)Cn2cc(S(=O)(=O)N3CCCC3)c(S(=O)(=O)N3CCCC3)c2)cc1F	126%
CCn1c(C(=O)Nc2ccccc2C(=O)OC)cc2sc(Cl)cc21	43%
CCOC(=O)c1c(NC(=O)c2ccc(S(=O)(=O)N(CC)CC)cc2)sc2c1CCCCC2	80%
COC(=O)c1c(NC(=O)CCCOc2cccc(C)c2)sc2c1CCC2	12% (active)
COCCCNC(=O)c1c(C)nn(-c2ccc(F)cc2)c1-n1cccc1	77%
Cc1cc(C)cc(NS(=O)(=O)c2ccc3[nH]cc(C(=O)NC4CCCCC4)c(=O)c3c2)c1	27%
CCC(=O)C1=C(c2ccc(F)cc2)N(C(=O)CC)n2c(nnc2-c2ccc(OC)cc2)S1	53%
Cc1ccsc1CN(C(=O)c1ccc(OCC(C)C)cc1)C1CCS(=O)(=O)C1 (centres undefined)	85%

Structure (SMILES)	survival
Cc1ccc2nc(Cl)c3cc(C(=O)N4CCCCC4)sc3c2c1	-2% (active)
COc1ccc(Cl)cc1NC(=O)NCCc1c(C)nn(C)c1C	-3% (active)
Cc1ccc(NC(=O)Cn2c(=O)n(CCC(C)C)c(=O)c3cccnc32)cc1C	90%
CCN1CCN(CCCNC(=O)c2ccc3c(c2)sc2nc(-c4ccc(C)cc4)cn23)CC1	29%
CCc1cccc(NC(=O)CN(c2ccc(C)c(C)c2)S(=O)(=O)c2ccsc2C(=O)OC)c1	-6% (active)
CCOc1ccc(CCNC(=O)c2cnc3c(-c4ccc(F)cc4)c(C)nn3c2C)cc1	85%
Cc1ccc(CNC(=O)C2CCCN(Cc3nc(-c4cccc(C)c4)oc3C)C2)cc1 (centres undefined)	4% (active)
Cc1ccc(Sc2c(C)nn(C(C)(C)C)c2OC(=O)C(C)(C)C)cc1	-8% (active)
COc1cccc(C(=O)Nc2cc(-c3ccccc3)nn2-c2ccccc2)c1	69%
Cc1ccc(C(=O)CC2(O)C(=O)N(CCc3ccccc3)c3ccc(Br)cc32)cc1 (centres undefined)	24%
Cc1cc(C(F)F)n2ncc(C(=O)NCc3ccccc3)c2n1	108%
COc1ccc(-c2nc(SCC(=O)Nc3ccc4c(c3)OCO4)c(-c3ccc(F)cc3)[nH]2)cc1OC	65%
O=C(NCc1ccccc1)c1ccc2c(c1)nc1n2CCOC1	82%
CCOC(=O)c1c(NC(=O)c2cc(OCC)c(OCC)c(OCC)c2)sc2c1CCCCC2	83%
CCn1ccc2c(OCC(=O)Nc3ccc(C(C)=O)cc3)cccc2c1=O	53%
CC1(C)N=C2C(=[N+]1[O-])CCC/C2=N/O	110%
COc1cccc(CNC(=O)CC(c2ccc(F)cc2)N2Cc3ccccc3C2=O)c1 (centres undefined)	82%
CCC(=O)n1nc(-c2ccc(OC)cc2)nc1SC	100%
Cc1cc(C)c(NS(=O)(=O)c2ccc3c(c2)CC(C)N3C(=O)C2CCC2)c(C)c1 (centres undefined)	64%
CC(=O)c1cccc(NC(=O)CCn2nc(C)c(S(=O)(=O)N3CCCCC3)c2C)c1	159%

— PubChem BioAssay AID463173 (ICCB-Longwood Screening Facility, Harvard Medical School, 2010)
